# Measured values taken from PMC8384837, “Expanding the binding specificity for RNA recognition by a PUF domain”.
# Numbering of substitutions follows the chain as printed.
# Legend:
# Test in all cases: yeast three-hybrid, YBZ-1, SC-Leu-His + 0.5 mM 3-AT, 4 days
# Conditions in all cases: tags: N-Gal4 AD-HA kept; label: inside an RPR1-promoter hybrid RNA with tandem MS2 sites; ssRNA
# [1] = molecular target: PUM1 PUF domain R7-RNK (Homo sapiens, UniProt Q14671 828-1176, S1079R;E1083K)
# Summary of the method: (§1)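 The interaction score is the log change in variant frequency from input to selection. Scores were computed in log2 with a pseudocount of 1 for absent variants, using Illumina sequencing of PCR-amplified repeat regions. The input came from four days on SC-Leu and the selection from four days on SC-Leu-His + 0.5 mM 3-AT. The cells were strain YBZ-1 (LexA–MS2 coat fusion, HIS3 reporter) co-expressing Pumilio-1 PUF domain libraries and matching RNA elements from a centromeric plasmid.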
# [2] = molecular target: PUM1 PUF domain R4-DHE (Homo sapiens, UniProt Q14671 828-1176, N971D;Q975E)
# Summary of the method: as §1
# [3] = molecular target: PUM1 PUF domain R5-GRC (Homo sapiens, UniProt Q14671 828-1176, C1007G;Q1011C)
# Summary of the method: as §1
# [4] = molecular target: PUM1 PUF domain R5-IFM (Homo sapiens, UniProt Q14671 828-1176, C1007I;R1008F;Q1011M)
# Summary of the method: as §1
# [5] = molecular target: PUM1 PUF domain R8-WYR (Homo sapiens, UniProt Q14671 828-1176, N1122W;Q1126R)
# Summary of the method: as §1
# [6] = molecular target: PUM1 PUF domain R3-GPQ (Homo sapiens, UniProt Q14671 828-1176, C935G;R936P)
# Summary of the method: as §1
# [7] = molecular target: PUM1 PUF domain R5-RQM (Homo sapiens, UniProt Q14671 828-1176, C1007R;R1008Q;Q1011M)
# Summary of the method: as §1
# [8] = molecular target: PUM1 PUF domain R3-EFS (Homo sapiens, UniProt Q14671 828-1176, C935E;R936F;Q939S)
# Summary of the method: as §1
# [9] = molecular target: T1, PUM1 PUF domain R6-IYV (Homo sapiens, UniProt Q14671 828-1176, N1043I;Q1047V)
# T1 sequence: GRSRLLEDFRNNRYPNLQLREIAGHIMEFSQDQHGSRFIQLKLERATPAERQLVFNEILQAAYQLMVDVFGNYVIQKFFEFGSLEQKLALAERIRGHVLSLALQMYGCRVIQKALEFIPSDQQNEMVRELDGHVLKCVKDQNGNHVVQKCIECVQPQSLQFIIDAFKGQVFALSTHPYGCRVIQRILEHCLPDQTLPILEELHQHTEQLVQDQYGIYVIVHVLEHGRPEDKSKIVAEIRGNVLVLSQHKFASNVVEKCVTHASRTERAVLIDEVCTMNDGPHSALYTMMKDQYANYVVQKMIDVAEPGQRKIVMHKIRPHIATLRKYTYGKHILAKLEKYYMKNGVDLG
# Summary of the method: as §1
# [10] = molecular target: T2, PUM1 PUF domain R6-CFC (Homo sapiens, UniProt Q14671 828-1176, N1043C;Y1044F;Q1047C)
# T2 sequence: T1 sequence with I216C, Y217F, V220C
# Summary of the method: as §1
# [11] = molecular target: PUM1 PUF domain R5-KHG (Homo sapiens, UniProt Q14671 828-1176, C1007K;R1008H;Q1011G)
# Summary of the method: as §1
# [12] = molecular target: PUM1 PUF domain R4-SWG (Homo sapiens, UniProt Q14671 828-1176, N971S;H972W;Q975G)
# Summary of the method: as §1
# [13] = molecular target: PUM1 PUF domain R1-RWT (Homo sapiens, UniProt Q14671 828-1176, S863R;R864W;Q867T)
# Summary of the method: as §1
# [14] = molecular target: PUM1 PUF domain R2-EWT (Homo sapiens, UniProt Q14671 828-1176, N899E;Y900W;Q903T)
# Summary of the method: as §1
# [15] = molecular target: PUM1 PUF domain R5-QKC (Homo sapiens, UniProt Q14671 828-1176, C1007Q;R1008K;Q1011C)
# Summary of the method: as §1
# [16] = molecular target: PUM1 PUF domain R2-RTS (Homo sapiens, UniProt Q14671 828-1176, N899R;Y900T;Q903S)
# Summary of the method: as §1
# [17] = molecular target: T3, PUM1 PUF domain R6-CYE (Homo sapiens, UniProt Q14671 828-1176, N1043C;Q1047E)
# T3 sequence: T1 sequence with I216C, V220E
# Summary of the method: as §1
# [18] = molecular target: PUM1 PUF domain R7-RCQ (Homo sapiens, UniProt Q14671 828-1176, S1079R;N1080C;E1083Q)
# Summary of the method: as §1
# [19] = molecular target: PUM1 PUF domain R5-NTR (Homo sapiens, UniProt Q14671 828-1176, C1007N;R1008T;Q1011R)
# Summary of the method: as §1
# [20] = molecular target: PUM1 PUF domain R1-SPK (Homo sapiens, UniProt Q14671 828-1176, R864P;Q867K)
# Summary of the method: as §1
# PUM1 PUF domain R7-RNK, sequence (Q14671 828-1176 S1079R/E1083K): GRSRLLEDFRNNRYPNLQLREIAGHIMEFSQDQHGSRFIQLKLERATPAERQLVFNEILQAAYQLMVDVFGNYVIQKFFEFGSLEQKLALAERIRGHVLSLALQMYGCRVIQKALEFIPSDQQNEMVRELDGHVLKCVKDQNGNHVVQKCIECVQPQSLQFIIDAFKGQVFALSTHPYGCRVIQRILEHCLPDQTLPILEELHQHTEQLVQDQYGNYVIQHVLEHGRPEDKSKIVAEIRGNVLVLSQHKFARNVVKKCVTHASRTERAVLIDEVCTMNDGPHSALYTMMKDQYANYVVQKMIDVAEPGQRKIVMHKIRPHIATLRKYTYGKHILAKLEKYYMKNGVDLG
# PUM1 PUF domain R1-RWT, sequence (Q14671 828-1176 S863R/R864W/Q867T): as the sequence (Q14671 828-1176 S1079R/E1083K) above, with S36R, R37W, Q40T, R252S, K256E counted along it
sequence,measurement,setting,value
GGCUAGAACUAGUGGAUCCCCCGGCGCCCGGCGGCUCGAGCCCGGGUAAGUAUAAAUAGUCUGCAUGCCGCCGGGCGCCAUGCCUGCAGGUCGACUCUAGAAAACAUG,binding signal,[1],2.99 log2 enrichment (interaction score)
GGCUAGAACUAGUGGAUCCCCCGGCGCCCGGCGGCUCGAGCCCGGGUAAGUGUACAUAGUCUGCAUGCCGCCGGGCGCCAUGCCUGCAGGUCGACUCUAGAAAACAUG,binding signal,[2],2.01 log2 enrichment (interaction score)
GGCUAGAACUAGUGGAUCCCCCGGCGCCCGGCGGCUCGAGCCCGGGUAAGUGUAAAUAGUCUGCAUGCCGCCGGGCGCCAUGCCUGCAGGUCGACUCUAGAAAACAUG,binding signal,[3],4.07 log2 enrichment (interaction score)
same,binding signal,[4],2.52 log2 enrichment (interaction score)
same,binding signal,[5],4.75 log2 enrichment (interaction score)
same,binding signal,[6],4.19 log2 enrichment (interaction score)
same,binding signal,[7],2.06 log2 enrichment (interaction score)
same,binding signal,[8],2.99 log2 enrichment (interaction score)
same,binding signal,[9],2.91 log2 enrichment (interaction score)
same,binding signal,[10],1.34 log2 enrichment (interaction score)
same,binding signal,[11],3.79 log2 enrichment (interaction score)
same,binding signal,[1],2.47 log2 enrichment (interaction score)
GGCUAGAACUAGUGGAUCCCCCGGCGCCCGGCGGCUCGAGCCCGGGUAAGUGUAUAUAGUCUGCAUGCCGCCGGGCGCCAUGCCUGCAGGUCGACUCUAGAAAACAUG,binding signal,[2],4.57 log2 enrichment (interaction score)
same,binding signal,[12],2.5 log2 enrichment (interaction score)
GGCUAGAACUAGUGGAUCCCCCGGCGCCCGGCGGCUCGAGCCCGGGUAAGUGUAAAUGGUCUGCAUGCCGCCGGGCGCCAUGCCUGCAGGUCGACUCUAGAAAACAUG,binding signal,[13],0.98 log2 enrichment (interaction score)
GGCUAGAACUAGUGGAUCCCCCGGCGCCCGGCGGCUCGAGCCCGGGUAAGUGUAAAAAGUCUGCAUGCCGCCGGGCGCCAUGCCUGCAGGUCGACUCUAGAAAACAUG,binding signal,[14],2.39 log2 enrichment (interaction score)
GGCUAGAACUAGUGGAUCCCCCGGCGCCCGGCGGCUCGAGCCCGGGUAAGUGUUAAUAGUCUGCAUGCCGCCGGGCGCCAUGCCUGCAGGUCGACUCUAGAAAACAUG,binding signal,[3],4.6 log2 enrichment (interaction score)
same,binding signal,[15],3.74 log2 enrichment (interaction score)
GGCUAGAACUAGUGGAUCCCCCGGCGCCCGGCGGCUCGAGCCCGGGUAAGUGUAAAGAGUCUGCAUGCCGCCGGGCGCCAUGCCUGCAGGUCGACUCUAGAAAACAUG,binding signal,[16],3.27 log2 enrichment (interaction score)
GGCUAGAACUAGUGGAUCCCCCGGCGCCCGGCGGCUCGAGCCCGGGUAAGUGGAAAUAGUCUGCAUGCCGCCGGGCGCCAUGCCUGCAGGUCGACUCUAGAAAACAUG,binding signal,[17],2.53 log2 enrichment (interaction score)
GGCUAGAACUAGUGGAUCCCCCGGCGCCCGGCGGCUCGAGCCCGGGUAAGUCUAAAUAGUCUGCAUGCCGCCGGGCGCCAUGCCUGCAGGUCGACUCUAGAAAACAUG,binding signal,[18],2.3 log2 enrichment (interaction score)
same,binding signal,[1],3.45 log2 enrichment (interaction score)
GGCUAGAACUAGUGGAUCCCCCGGCGCCCGGCGGCUCGAGCCCGGGUAAGUGUGAAUAGUCUGCAUGCCGCCGGGCGCCAUGCCUGCAGGUCGACUCUAGAAAACAUG,binding signal,[3],1.57 log2 enrichment (interaction score)
GGCUAGAACUAGUGGAUCCCCCGGCGCCCGGCGGCUCGAGCCCGGGUAAGCGUAAAUAGUCUGCAUGCCGCCGGGCGCCAUGCCUGCAGGUCGACUCUAGAAAACAUG,binding signal,[5],4.97 log2 enrichment (interaction score)
GGCUAGAACUAGUGGAUCCCCCGGCGCCCGGCGGCUCGAGCCCGGGUAAGUGUAAGUAGUCUGCAUGCCGCCGGGCGCCAUGCCUGCAGGUCGACUCUAGAAAACAUG,binding signal,[6],3.73 log2 enrichment (interaction score)
same,binding signal,[8],3.82 log2 enrichment (interaction score)
GGCUAGAACUAGUGGAUCCCCCGGCGCCCGGCGGCUCGAGCCCGGGUAAGUGAAAAUAGUCUGCAUGCCGCCGGGCGCCAUGCCUGCAGGUCGACUCUAGAAAACAUG,binding signal,[10],4.06 log2 enrichment (interaction score)
GGCUAGAACUAGUGGAUCCCCCGGCGCCCGGCGGCUCGAGCCCGGGUAAGUGUAAUUAGUCUGCAUGCCGCCGGGCGCCAUGCCUGCAGGUCGACUCUAGAAAACAUG,binding signal,[6],1.42 log2 enrichment (interaction score)
same,binding signal,[8],4.44 log2 enrichment (interaction score)
GGCUAGAACUAGUGGAUCCCCCGGCGCCCGGCGGCUCGAGCCCGGGUAAGUGUAAAUUGUCUGCAUGCCGCCGGGCGCCAUGCCUGCAGGUCGACUCUAGAAAACAUG,binding signal,[13],4.77 log2 enrichment (interaction score)
GGCUAGAACUAGUGGAUCCCCCGGCGCCCGGCGGCUCGAGCCCGGGUAAGUGUCAAUAGUCUGCAUGCCGCCGGGCGCCAUGCCUGCAGGUCGACUCUAGAAAACAUG,binding signal,[3],0.62 log2 enrichment (interaction score)
same,binding signal,[19],5.46 log2 enrichment (interaction score)
same,binding signal,[7],4.46 log2 enrichment (interaction score)
GGCUAGAACUAGUGGAUCCCCCGGCGCCCGGCGGCUCGAGCCCGGGUAAGUGUAAAUCGUCUGCAUGCCGCCGGGCGCCAUGCCUGCAGGUCGACUCUAGAAAACAUG,binding signal,[20],2.31 log2 enrichment (interaction score)
same,binding signal,[13],5.45 log2 enrichment (interaction score)
